Compound activity deposited in PubChem by National Center for Advancing Translational Sciences (NCATS).
BAZ2B inh = BAZ2B (human) inhibition; AlphaScreen BAZ2B-H3K14Ac peptide displacement; Potency, µM (highest dose often 114 µM), for the others: at the top dose activity change, negative = inhibition, hits mostly inhibitors; hit rate 4.4% among 360,000; further: on the % scale 0 is the no-effect control and ±100 the full control effect; nearly all actives have a fitted effect of over 60% in size
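Compounds, titrated to a top concentration of 110 uM, were incubated 30 min at room temperature with preformed BAZ2B/acetyl-K14 H3 peptide complex (50 nM each). Proximity signal was measured by AlphaScreen after 20 min with beads.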
HP1b chromo inh = inhibitors of HP1-beta chromodomain binding to methylated histone tails; AlphaScreen HP1-beta / biotin-H3K9me3 peptide binding; P83916; AID 540317; Potency, µM (top dose mostly 114 µM), inactives show at the highest dose activity change, negative = inhibition, actives largely listed as inhibitors; hit rate 0.56% among 390,000; further: nearly all actives have a fitted effect of over 70% in size
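AlphaScreen: HP1-beta (50 nM) preformed 30 min with biotin-H3(1-18)K9me3 peptide (50 nM) in PBS pH 7.4, 0.01% Tween-20. Compound added for 30 min at RT, then streptavidin donor/nickel chelate acceptor beads (10 ug/mL) for 30 min.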
L3MBTL1 inh = blocks human L3MBTL1; AlphaScreen L3MBTL1–H3K9me1 peptide binding; hit rate 0.66% among 230,000; Q9Y468; AID 485360; Potency, µM (doses to about 57.1 µM), inactives show top-dose activity, negative = inhibition, hits mostly inhibitors; further: on the % scale 0 is the no-effect control and ±100 the full control effect; nearly all actives have a fitted effect of over 60% in size
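AlphaScreen assay: L3MBTL1 (50 nM final) was preincubated 30 min at room temperature with biotinylated H3(1-15)K9me1 peptide (75 nM final), then 30 min with library compounds; streptavidin donor and nickel chelate acceptor beads (10 ug/mL final) added, 30 min dark.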
G9a inh = G9a (human) methyltransferase inhibition; Q96KQ7; G9a H3K9 monomethylation, AlphaScreen, 2 h; Potency, µM (doses to about 102 µM), without a hit: at the top dose activity, negative = inhibition, usual class: inhibitors; hit rate 8.8% among 350,000; AID 504332; further: on the % scale 0 is the no-effect control and ±100 the full control effect; nearly all actives have a fitted effect of over 75% in size
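G9a (20 nM) preincubated 15 min RT with compounds, then 500 nM biotinylated H3K9 peptide and 20 uM SAM added; 2 h RT reaction. Monomethyl-H3K9 product detected by AlphaScreen with anti-H3K9me1 antibody, streptavidin donor and anti-rabbit IgG acceptor beads.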
Sfp inh = inhibitors of Bacillus subtilis Sfp phosphopantetheinyl transferase; Biochemical Sfp PPTase activity, qHTS; hit rate 3.5% among 310,000; Potency, µM, without a hit: largest response in the series, negative = inhibition, usual class: inhibitors; AID 1490; Q9F4F7;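 further: the enzyme is Sfp with the accession as filed and its product quenches rhodamine fluorescence; 0% = enzyme reaction without inhibitor and -100% = no enzyme wells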
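Reaction rates are the 30-min fluorescence difference (ex 525, em 598 nm) in wells containing 15 nM Sfp, 5 uM rhodamine-CoA and 12.5 uM BHQ-2-YbbR at pH 7.6 with 10 mM MgCl2.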
JMJD2A Tudor inh = blocks the human JMJD2A Tudor domain; O75164; AlphaScreen JMJD2A-Tudor / H3K4me3 peptide binding; Potency, µM (top dose mostly 114 µM), without a hit: at the highest dose activity change, negative = inhibition, actives largely listed as inhibitors; hit rate 4.4% among 390,000; further: on the % scale 0 is the no-effect control and ±100 the full control effect; nearly all actives have a fitted effect of over 50% in size
Starred values were filed as active, the others as inactive; ? = inconclusive; . = no result shown; [ ] = another dose, or the depositor's remark. Sampled rows, rich in hits. Any-hit rate of the full collection: about 12%. The call rests on the fitted dose curve; in most records, active means well fitted curve in the direction sought with a large enough effect; inconclusive means small, poorly fitted or top-dose-only effect, or another doubt; inactive means no such curve, though single readings can be large; an effect the other way counts as inactive or inconclusive. Potency means the concentration at half of the fitted maximal effect.

SMILES	BAZ2B inh	HP1b chromo inh	L3MBTL1 inh	G9a inh	Sfp inh	JMJD2A Tudor inh
C=CCc1ccc(OCCCCOc2ccc(C(=O)O)cc2)c(OC)c1	?	14%	5%	?	10%	-17%
O=C(Nc1nc(-c2cccs2)cs1)c1ccc(Cl)cc1	3%	41%	.	32µM*	22%	17%[57.1 µM]
CN(C)c1ccc(/C=C/C(=O)c2ccccc2)cc1[N+](=O)[O-]	14µM*	?	?	?	-15%	45µM*
O=C(NNC(=S)Nc1ccccc1)c1cc(Br)ccc1Cl	-21%	3%	.	40µM*	14%	-24%
CCNC(=S)N(CCc1c(C)[nH]c2ccc(Cl)cc12)Cc1ccco1	.	-10%	.	?	21%	-30%
Cc1nn2c(-c3ccccn3)ccnc2c1Cl	4%	42%	4%	-1%	1%	-8%
Cc1ccc(NC(=O)CSc2ccc3nnc(-c4ccccn4)n3n2)cc1	4%	48%	.	45%	12%	-27%
COC(=O)c1cc2oc3ccccc3c2n1Cc1c(C)cc(C)cc1C	-3%	10%	.	-3%[59 µM]	.	-31%
Cc1ccc2occ(CC(=O)Nc3ccc(Cl)c(C(F)(F)F)c3)c2c1	3%	99%	.	19%[59 µM]	.	36%
C=C1c2ccccc2NC(=O)N1c1ccc(OC)cc1	0%	17%	-4%	20µM*	-3%	-21%
CN1C(=O)C(CC(=O)Nc2ccc(F)cc2)N(NC(=O)c2cccc(F)c2)C1=S (stereo not given)	-3%	27%	11%	.	6%	-10%
Clc1cccc(-c2ccc(C3Nc4cccc5cccc(c45)N3)o2)c1	.	?	-15%	.	.	40µM*
CC(c1ccco1)N(C(=O)c1ccccc1NS(=O)(=O)c1ccc(Cl)cc1)c1ccccn1 (stereo not given)	-34%	-2%	-8%	?	24%	-34%
COc1ccc(NC(=O)c2sc3nc4c(cc3c2N)CN(C(C)C)CC4)c(OC)c1	?	-8%	.	11µM*	.	?
Cn1c(=O)c2[nH]c(=O)cnc2n(C)c1=S	-15%	-10%	4%	50µM*	18µM*	-6%
COc1ccc(N2C(=O)CC(N3CCN(C(=O)c4ccco4)CC3)C2=O)cc1 (stereo not given)	-11%	2%	1%	56µM*	15%	-10%
CCOc1ccc(-n2cc(-c3ccc(OC)c(OC)c3)[nH]c2=S)cc1	.	?	.	2.5µM*	?	11µM*
COc1cccc2sc(Nc3nc(-c4ccccn4)cs3)nc12	50µM*	.	?	-10%	-20%	.
COc1ccc(NC2c3ccccc3C(=O)N2Cc2ccco2)cc1OC (stereo not given)	?	-10%	-7%	?	-2%	?
CN(C(=O)Nc1ccccc1)C1CCCc2ccccc21 (stereo not given)	1%	28%	.	21%	9%	8%
O=C(O)/C=C/c1ccccc1	.	.	.	25%[59 µM]	28%	.
Cc1noc(C)c1-c1nccc(NCCN2CCOCC2)n1	.	.	.	-2%[0.501 µM]	6%	.
